# Source: the supplement of paper PMC13380429
# Values without a mark were called inactive.
# Test system: Vero E6 infected with SARS-CoV-2
# Assay: inhibition of SARS-CoV-2 cytopathic effect; higher = more antiviral protection, active = above 15
# Conditions: 48 h
SMILES,inhibition of SARS-CoV-2 cytopathic effect (1 nM),inhibition of SARS-CoV-2 cytopathic effect (8.33 nM),inhibition of SARS-CoV-2 cytopathic effect (100 nM),inhibition of SARS-CoV-2 cytopathic effect (833.33 nM),inhibition of SARS-CoV-2 cytopathic effect (10000 nM)
CC(C)CC(N)=O [isovaleramide],1.36%,-1.79%,1.18%,0.06%,0.19%
COC1=C2C[C@@H](C)C[C@H](OC)[C@H](O)[C@@H](C)/C=C(\C)[C@H](OC(N)=O)[C@@H](OC)/C=C\C=C(/C)C(=O)NC(=CC1=O)C2=O [geldanamycin],1.08%,2.06%,0.35%,-3.32%,-4.4%
CCOc1nc2cccc(C(=O)OC(C)OC(=O)OC3CCCCC3)c2n1Cc1ccc(-c2ccccc2-c2nn[nH]n2)cc1 (stereo not given) [candesartan-cilexetil],-0.98%,-0.29%,-1.43%,-3.03%,-2.32%
COc1cc(CCc2cc(NC(=O)c3ccc(N4CC(C)NC(C)C4)cc3)n[nH]2)cc(OC)c1 (stereo not given),-1.78%,1.81%,1.04%,-1.56%,-1.21%
CCn1cnc2c(Nc3cccc(Cl)c3)nc(N[C@@H]3CCCC[C@@H]3N)nc21,-1.22%,0.37%,2.67%,3.13%,-29.1%
CN(NC(=O)CC(=O)NN(C)C(=S)c1ccccc1)C(=S)c1ccccc1 [elesclomol],1.66%,2.35%,18% (active),19.7% (active),36.4% (active)
Clc1ccc(CO/N=C(\Cn2ccnc2)c2ccc(Cl)cc2Cl)c(Cl)c1 [oxiconazole],-0.54%,0.43%,1.05%,0.68%,-1.24%
CCc1ccc(/C=C/C(=O)Nc2ccc(C(C)=O)cc2)o1 [heclin],-2.06%,-1.28%,-7.85%,-6.86%,-5.66%
OC(CN1CCN(c2cccc(Cl)c2)CC1)C(c1ccccc1)c1ccccc1 (stereo not given),2.69%,4.95%,2.68%,1.94%,3.63%
CC(C)(C)c1ccc(S(=O)(=O)Nc2ccc(Cl)cc2C(=O)c2cc[n+]([O-])cc2)cc1 [vercirnon],1.28%,1.21%,2.63%,4.3%,1.46%
Nc1nc(=O)n([C@@H]2CS[C@H](CO)O2)cc1F [emtricitabine],-0.33%,-2.03%,4.2%,-0.69%,-0.34%
C=CC(=O)Nc1ccc2ncnc(Nc3cccc(Br)c3)c2c1,-0.46%,-1.31%,-13.7%,-13.8%,-13.2%
C=CCN1CCc2nc(N)sc2CC1 [talipexole],-0.94%,1.41%,0.94%,-0.07%,-2.07%
COc1cc2c(cc1OC)[C@@H]1Cc3ccc(OC)c(OC)c3CN1CC2 [rotundine],-0.42%,-2.68%,-1.22%,4.97%,3.54%
O=C(O)c1ccc(/C=C2\SC(=S)N(c3cccc(C(F)(F)F)c3)C2=O)cc1,-0.08%,-0.83%,-2.17%,-1.38%,-0.46%
COc1cc2c(cc1OC)-c1c/c(=N\c3c(C)cc(C)cc3C)n(C)c(=O)n1CC2 [trequinsin],1.9%,2.01%,-0.55%,3.41%,6.34%
C#C[C@]1(O)CC[C@H]2[C@@H]3CCc4cc(OC)ccc4[C@H]3CC[C@@]21C [mestranol],0.06%,0.82%,0.83%,0.76%,-0.67%
CC(C)(C)NC[C@H](O)COc1cccc2c1CCCC2=O [levobunolol],-6.66%,-1.55%,-0.235%,2.58%,2.67%
COC(=O)Nc1nc2cc(Sc3ccccc3)ccc2[nH]1 [fenbendazole],0.07%,-1.31%,0.21%,0.61%,-0.61%
CN(C)C(=N)NCCC[C@H](N)C(=O)O [asymmetrical-dimethylarginine],-0.33%,-0.09%,-1.65%,0.84%,1.97%

SMILES,inhibition of SARS-CoV-2 cytopathic effect (1 nM),inhibition of SARS-CoV-2 cytopathic effect (8.33 nM),inhibition of SARS-CoV-2 cytopathic effect (100 nM),inhibition of SARS-CoV-2 cytopathic effect (833.33 nM),inhibition of SARS-CoV-2 cytopathic effect (10000 nM)
CN(C)CCn1nnnc1SCC1=C(C(=O)O)N2C(=O)[C@@H](NC(=O)Cc3csc(N)n3)[C@H]2SC1 [cefotiam],1.69%,-0.06%,-0.67%,1.14%,0.56%
O=C(O)CC[C@H]1CC[C@@](c2cc(F)ccc2F)(S(=O)(=O)c2ccc(Cl)cc2)CC1,-2.65%,-0.66%,-4.1%,-7.63%,-8.12%
NC(CO)C(=O)NNCc1ccc(O)c(O)c1O (stereo not given) [benserazide],-1.48%,3.19%,2.6%,-3.13%,-4.67%
Cn1c(=O)c2c(ncn2CC(=O)Nc2ccc(-c3ccccc3)nn2)n(C)c1=O,2.25%,0.06%,1.35%,4.8%,7.55%
O=C(Oc1cccc2cccnc12)c1ccccc1 [benzoxiquine],1.28%,1.56%,-0.45%,-1.05%,-3.29%
O=C(NC(NC(=S)Nc1ccc(F)c([N+](=O)[O-])c1)C(Cl)(Cl)Cl)C(c1ccccc1)c1ccccc1 (stereo not given),-2.82%,-2.75%,0.28%,-7.06%,-5.53%
CCCCN(CCCC)CC(O)c1cc(Cl)cc2c1-c1ccc(Cl)cc1/C2=C/c1ccc(Cl)cc1 (stereo not given) [lumefantrine],-1.1%,3.13%,2.25%,0.99%,-1.35%
NCCCNCCSP(=O)(O)O [amifostine],5.31%,3.29%,4.42%,1.87%,3.86%
CN1[C@@H]2C[C@@H](OC(=O)[C@H](CO)c3ccccc3)C[C@H]1[C@@H]1O[C@@H]12,1.79%,1.73%,1.2%,1.41%,0.06%
CC(C)(CO)CCCCCCC(C)(C)CO [gemcadiol],-2.86%,-2.01%,-1.65%,-2.84%,-2.43%
CCCC(C)C1(CC)C(=O)NC(=O)NC1=O (stereo not given) [pentobarbital],2.05%,2%,1.92%,-1.44%,-1.04%
CN(C(=O)/C=C/c1ccoc1)[C@@H]1CC[C@@]2(O)[C@H]3Cc4ccc(O)c5c4[C@@]2(CCN3CC2CC2)[C@H]1O5 [nalfurafine],-5.32%,-1.02%,0.43%,-2.31%,-1.57%
CC#CC(=O)N1CCC[C@H]1c1nc(-c2ccc(C(=O)Nc3ccccn3)cc2)c2c(N)nccn12 [acalabrutinib],2.14%,-0.44%,0.31%,-0.11%,-0.34%
NCCc1c[nH]cn1 [histamine],-0.66%,1.36%,0.17%,1.23%,1%
O=c1[nH]ccc2cc(OC3CCNCC3)ccc12,1.91%,0.89%,-0.08%,-3.34%,-7.36%
CNC(=O)c1ccc2cc([C@@]3(O)CCn4cncc43)ccc2c1 [orteronel],3.23%,3.01%,4.35%,3.1%,2.53%
NCCCCCNCC12CC3CC(CC(C3)C1)C2,2.39%,1.74%,0.57%,2.97%,-1.44%
N#Cc1ccc(Cn2cncc2CN2CCN(c3cccc(Cl)c3)C(=O)C2)cc1,3.21%,3.01%,0.11%,-2.48%,-1.12%
COc1ccc2[nH]c(I)c(CCNC(C)=O)c2c1 [2-iodomelatonin],3.34%,4.46%,0.99%,0.89%,0.94%
CCCc1c(OCC(O)COc2ccc3c(=O)cc(C(=O)O)oc3c2CCC)ccc(C(C)=O)c1O (stereo not given),3.39%,-0.15%,3.25%,6.19%,3.02%
